# From the supplement of paper PMC8728848
# The sample as a whole holds a higher share of the strongest signals than the screen did.
# Key:
# Experiment in all cases: glycan array binding signal (z-score within array); higher = stronger binding
# Details in all cases: glycan notation: IUPAC condensed, linker removed
# [1] = target: Fuc(a1-2)Gal(b1-3)GalNAc(b1-3)Gal(a1-4)Gal(b1-4)Glc
# Summary of the method: (§1)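 Arrays were curated from the Consortium for Functional Glycomics database, 3228 in total, and kept only where the protein sequence was available. Binding is expressed as a within-array Z-score. This score was averaged across arrays of the same protein sequence at different concentrations or buffers and across linkers, and negative values can be read as non-binding.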
# [2] = target: Fuc(a1-2)Gal(b1-3)GlcNAc(b1-2)Man(a1-3)[Fuc(a1-2)Gal(b1-3)GlcNAc(b1-2)Man(a1-6)]Man(b1-4)GlcNAc(b1-4)[Fuc(a1-6)]GlcNAc
# Summary of the method: as §1
# [3] = target: Fuc(a1-2)Gal(b1-3)[Fuc(a1-4)]GlcNAc
# Summary of the method: as §1
# [4] = target: Fuc(a1-2)Gal6S(b1-4)Glc
# Summary of the method: as §1
# [5] = target: Fuc(a1-4)GlcNAc
# Summary of the method: as §1
# [6] = target: Fuc(b1-3)GlcNAc
# Summary of the method: as §1
# [7] = target: Gal(a1-3)Gal(b1-4)GlcNAc(b1-2)Man
# Summary of the method: as §1
# [8] = target: Gal(a1-3)Gal(b1-4)GlcNAc(b1-3)GalNAc
# Summary of the method: as §1
# [9] = target: Gal(a1-4)Gal(b1-4)GlcNAc(b1-3)Gal(b1-4)Glc
# Summary of the method: as §1
# [10] = target: Gal(b1-3)GalNAc(b1-3)Gal
# Summary of the method: as §1
# [11] = target: Gal(b1-3)GlcNAc(b1-2)Man(a1-3)[Gal(b1-3)GlcNAc(b1-2)Man(a1-6)]Man(b1-4)GlcNAc(b1-4)[Fuc(a1-6)]GlcNAc
# Summary of the method: as §1
# [12] = target: Gal(b1-3)[Fuc(a1-4)]GlcNAc(b1-2)Man
# Summary of the method: as §1
# [13] = target: Gal(b1-4)GlcNAc(b1-2)Man(a1-3)[Gal(b1-4)GlcNAc(b1-2)Man(a1-6)]Man(b1-4)GlcNAc(b1-4)[Fuc(a1-6)]GlcNAc
# Summary of the method: as §1
# [14] = target: Gal(b1-4)GlcNAc(b1-2)Man(a1-3)[Gal(b1-4)GlcNAc(b1-2)Man(a1-6)][Gal(b1-4)GlcNAc(b1-4)]Man(b1-4)GlcNAc(b1-4)[Fuc(a1-6)]GlcNAc
# Summary of the method: as §1
# [15] = target: Gal(b1-4)GlcNAc(b1-2)Man(a1-6)Man(b1-4)GlcNAc(b1-4)GlcNAc
# Summary of the method: as §1
# [16] = target: Gal(b1-4)GlcNAc(b1-2)[Gal(b1-4)GlcNAc(b1-6)]Man(a1-6)[Gal(b1-4)GlcNAc(b1-2)Man(a1-3)]Man(b1-4)GlcNAc(b1-4)[Fuc(a1-6)]GlcNAc
# Summary of the method: as §1
# [17] = target: Gal(b1-4)GlcNAc(b1-3)Gal(b1-3)GalNAc
# Summary of the method: as §1
# [18] = target: Gal(b1-4)GlcNAc(b1-3)Gal(b1-4)GlcNAc
# Summary of the method: as §1
# [19] = target: Gal(b1-4)GlcNAc(b1-3)Gal(b1-4)GlcNAc(b1-2)Man(a1-3)[Gal(b1-4)GlcNAc(b1-3)Gal(b1-4)GlcNAc(b1-2)Man(a1-6)]Man(b1-4)GlcNAc(b1-4)[Fuc(a1-6)]GlcNAc
# Summary of the method: as §1
# [20] = target: Gal(b1-4)GlcNAc(b1-3)Gal(b1-4)GlcNAc(b1-3)Gal(b1-4)GlcNAc(b1-2)Man(a1-3)[Gal(b1-4)GlcNAc(b1-3)Gal(b1-4)GlcNAc(b1-3)Gal(b1-4)GlcNAc(b1-2)Man(a1-6)]Man(b1-4)GlcNAc(b1-4)[Fuc(a1-6)]GlcNAc
# Summary of the method: as §1
# [21] = target: Gal(b1-4)GlcNAc(b1-3)Gal(b1-4)GlcNAc(b1-3)Gal(b1-4)GlcNAc(b1-3)Gal(b1-4)GlcNAc(b1-2)Man(a1-3)[Gal(b1-4)GlcNAc(b1-3)Gal(b1-4)GlcNAc(b1-3)Gal(b1-4)GlcNAc(b1-3)Gal(b1-4)GlcNAc(b1-2)Man(a1-6)]Man(b1-4)GlcNAc(b1-4)[Fuc(a1-6)]GlcNAc
# Summary of the method: as §1
# [22] = target: Gal(b1-4)GlcNAc(b1-3)Gal(b1-4)GlcNAc(b1-3)Gal(b1-4)GlcNAc(b1-3)Gal(b1-4)GlcNAc(b1-3)Gal(b1-4)GlcNAc(b1-2)Man(a1-3)[Gal(b1-4)GlcNAc(b1-3)Gal(b1-4)GlcNAc(b1-3)Gal(b1-4)GlcNAc(b1-3)Gal(b1-4)GlcNAc(b1-3)Gal(b1-4)GlcNAc(b1-2)Man(a1-6)]Man(b1-4)GlcNAc(b1-4)[Fuc(a1-6)]GlcNAc
# Summary of the method: as §1
# [23] = target: Gal(b1-4)GlcNAc(b1-3)Gal(b1-4)GlcNAc(b1-6)[Gal(b1-3)]GalNAc
# Summary of the method: as §1
# [24] = target: Gal6S(b1-3)GlcNAc6S
# Summary of the method: as §1
# [25] = target: Gal6S(b1-4)Glc6S
# Summary of the method: as §1
# [26] = target: GalNAc4S6S(b1-4)GlcNAc
# Summary of the method: as §1
# [27] = target: GlcNAc(a1-3)Gal(b1-4)GlcNAc
# Summary of the method: as §1
# [28] = target: GlcNAc(b1-2)[GlcNAc(b1-6)]Man(a1-6)[GlcNAc(b1-2)Man(a1-3)]Man(b1-4)GlcNAc(b1-4)[Fuc(a1-6)]GlcNAc
# Summary of the method: as §1
# [29] = target: GlcNAc(b1-3)Gal(b1-4)GlcNAc(b1-2)Man(a1-3)[GlcNAc(b1-3)Gal(b1-4)GlcNAc(b1-2)Man(a1-6)]Man(b1-4)GlcNAc(b1-4)GlcNAc
# Summary of the method: as §1
# [30] = target: GlcNAc(b1-3)Gal(b1-4)GlcNAc(b1-3)Gal(b1-4)GlcNAc(b1-2)Man(a1-3)[GlcNAc(b1-3)Gal(b1-4)GlcNAc(b1-3)Gal(b1-4)GlcNAc(b1-2)Man(a1-6)]Man(b1-4)GlcNAc(b1-4)[Fuc(a1-6)]GlcNAc
# Summary of the method: as §1
# [31] = target: Kdn(a2-3)Gal(b1-3)GalNAc
# Summary of the method: as §1
# [32] = target: Man(a1-3)[Man(a1-6)]Man(b1-4)GlcNAc(b1-4)[Fuc(a1-6)]GlcNAc
# Summary of the method: as §1
# [33] = target: Neu5Ac(a2-3)Gal(b1-3)GlcNAc(b1-2)[Neu5Ac(a2-3)Gal(b1-3)GlcNAc(b1-4)]Man(a1-6)[Neu5Ac(a2-3)Gal(b1-3)GlcNAc(b1-2)Man(a1-3)]Man(b1-4)GlcNAc(b1-4)GlcNAc
# Summary of the method: as §1
# [34] = target: Neu5Ac(a2-3)Gal(b1-3)GlcNAc6S
# Summary of the method: as §1
# [35] = target: Neu5Ac(a2-3)Gal(b1-4)GlcNAc(b1-2)Man(a1-3)[Neu5Ac(a2-3)Gal(b1-4)GlcNAc(b1-2)Man(a1-6)]Man(b1-4)GlcNAc(b1-4)[Fuc(a1-6)]GlcNAc
# Summary of the method: as §1
# [36] = target: Neu5Ac(a2-6)Gal(b1-4)GlcNAc(b1-2)Man(a1-3)[Neu5Ac(a2-3)Gal(b1-4)GlcNAc(b1-2)Man(a1-6)]Man(b1-4)GlcNAc(b1-4)GlcNAc
# Summary of the method: as §1
# [37] = target: Neu5Ac(a2-6)Gal(b1-4)GlcNAc(b1-2)Man(a1-3)[Neu5Ac(a2-6)Gal(b1-4)GlcNAc(b1-2)Man(a1-6)]Man(b1-4)GlcNAc(b1-4)[Fuc(a1-6)]GlcNAc
# Summary of the method: as §1
# [38] = target: Neu5Ac(a2-6)Gal(b1-4)GlcNAc(b1-6)[Gal(b1-3)GlcNAc(b1-3)]Gal(b1-4)Glc
# Summary of the method: as §1
# [39] = target: Neu5Ac(a2-8)Neu5Ac(a2-8)Neu5Ac(a2-3)[GalNAc(b1-4)]Gal(b1-4)Glc
# Summary of the method: as §1
# [40] = target: Neu5Ac(b2-6)GalNAc
# Summary of the method: as §1
binder,measurement,setting,value
BTL (Bryothamnion triquetrum) (protein) ADPICGSSGYSCTTPAILTPKSPGSFPSGYSKVIVTGVGGSYSVYIHRPDGFKVYKASEGGCASFGSYSGGGNSEVGKYGSGGTVVAVACK,glycan array binding signal (z-score),[1],-0.262
same,glycan array binding signal (z-score),[2],2.75
same,glycan array binding signal (z-score),[3],-0.245
same,glycan array binding signal (z-score),[4],-0.244
same,glycan array binding signal (z-score),[5],-0.199
same,glycan array binding signal (z-score),[6],-0.257
same,glycan array binding signal (z-score),[7],-0.311
same,glycan array binding signal (z-score),[8],-0.244
same,glycan array binding signal (z-score),[9],-0.208
same,glycan array binding signal (z-score),[10],-0.22
same,glycan array binding signal (z-score),[11],4.76
same,glycan array binding signal (z-score),[12],-0.111
same,glycan array binding signal (z-score),[13],4.92
same,glycan array binding signal (z-score),[14],0.352
same,glycan array binding signal (z-score),[15],-0.192
same,glycan array binding signal (z-score),[16],6.49
same,glycan array binding signal (z-score),[17],-0.107
same,glycan array binding signal (z-score),[18],-0.27
same,glycan array binding signal (z-score),[19],6.38
same,glycan array binding signal (z-score),[20],5.89
same,glycan array binding signal (z-score),[21],4.48
same,glycan array binding signal (z-score),[22],4.45
same,glycan array binding signal (z-score),[23],-0.128
same,glycan array binding signal (z-score),[24],-0.24
same,glycan array binding signal (z-score),[25],-0.18
same,glycan array binding signal (z-score),[26],-0.129
same,glycan array binding signal (z-score),[27],-0.194
same,glycan array binding signal (z-score),[28],4.85
same,glycan array binding signal (z-score),[29],-0.193
same,glycan array binding signal (z-score),[30],4.09
same,glycan array binding signal (z-score),[31],-0.259
same,glycan array binding signal (z-score),[32],4.2
same,glycan array binding signal (z-score),[33],-0.099
same,glycan array binding signal (z-score),[34],-0.24
same,glycan array binding signal (z-score),[35],5.15
same,glycan array binding signal (z-score),[36],-0.249
same,glycan array binding signal (z-score),[37],8.12
same,glycan array binding signal (z-score),[38],-0.204
same,glycan array binding signal (z-score),[39],-0.289
same,glycan array binding signal (z-score),[40],-0.274
